# Laboratory results reported in PubChem BioAssay (NCI).
# The panel holds about 83,000 compounds, 20% with a hit somewhere; the sample as a whole holds those more often.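 Note: values are percent growth. 100 is the growth of untreated cells, values between 100 and 0 indicate rising inhibition; between -100 and 0 indicates cell death.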 The source made the active and inactive calls. Rule for the calls: active = growth percent below 10; inactive = the rest.
# Tested on: NCI-H460 lung
# Test: NCI-60 one-dose screen, 48 h (100 = growth as untreated, 0 = no growth, -100 = all killed)
# Details: 10 µM unless noted
row,SMILES,growth
1,NC(N)=N/N=C(/c1ccccc1)c1ccc(Cl)cc1,52.3% (inactive)
2,O=C(Nc1nc(-c2ccc(Cl)cc2)cs1)c1cc(O)c(O)c(O)c1,10.2% (inactive)
3,CC(=O)Oc1ccc(C2OC(c3ccc4ccccc4c3OC(C)=O)=NN2C(C)=O)c(OC(C)=O)c1 (configuration not stated),6.03% (active)
4,Fc1ccc(-c2nnc(-c3c(-c4ccc(F)cc4)nc4ncccn34)o2)cc1,111% (inactive)
5,COc1ccc(/C=C(\C#N)c2ccccc2)cc1,98.9% (inactive)
6,C=C(C)[C@H]1CC/C(C)=C/CC[C@]2(C)O[C@H]2CC/C(C=O)=C\C1O (some centres not stated),104% (inactive)
7,O=c1ccn(C2OC(CO)C(O)C2F)c(=O)[nH]1 (configuration not stated),113% (inactive)
8,COc1cccc(-c2nnc(N)o2)c1,107% (inactive)
9,O=c1cc(-c2cccnc2)oc2c1ccc1ccccc12,70.4% (inactive)
10,COc1ccc(-c2cn(-c3ccccc3)c(-c3ccccc3)n2)cc1OC,70.5% (inactive)
11,COc1cc(Oc2cc(-c3cccnc3)ccc2NC(=O)Nc2ccc(F)cc2F)cc(OC)c1OC,99.1% (inactive)
12,ClC1=C(Cl)C(Cl)=C(Cl)C1=C/C=C/c1ccccc1,0.0738% (active)
13,CNc1ccc(CSc2ccc(Cl)cc2)cc1,105% (inactive)
14,C/C(=C\CCc1ccoc1)CC/C=C(\C)CCCN1CCC(CO)CC1,53.8% (inactive)
15,Oc1ccc(Cc2ccc(O)c(C3CC(c4ccc(Cl)cc4)=NN3)c2)cc1C1CC(c2ccc(Cl)cc2)=NN1 (configuration not stated),4.56% (active)
16,CSc1nc2c(c(=O)n1C)C(c1ccccc1)C1=C(N2)/C(=C/c2ccccc2)CCC1 (configuration not stated),54.3% (inactive)
17,CCCc1nn(C)c2c(=O)[nH]c(-c3cc(S(=O)(=O)N4CCN(C)CC4)ccc3OCC)nc12,114% (inactive)
18,O=C(/C(=N/O)S(=O)(=O)c1ccccc1)c1cccs1,102% (inactive)
19,Cc1ccccc1-c1cc(Cc2ccccc2O)c(=O)[nH]n1,115% (inactive)

row,SMILES,growth
1,O=C(CSc1nc2c(n1Nc1ccccc1)-c1ccccc1SC2)Nc1nc(-c2ccc(Cl)cc2)cs1,77% (inactive)
2,CCOc1cc(C(C)(C)C)ccc1C1=N[C@H](c2ccc(Cl)cc2)[C@H](c2ccc(Cl)cc2)N1C(=O)N1CCN(CC#Cc2cccc3c2CN([C@@H]2CCC(=O)NC2=O)C3=O)CC1,24.2% (inactive)
3,Nc1ccc(S(=O)(=O)Nc2ncccn2)cc1,108% (inactive)
4,CC(=O)n1c2ccccc2c2ccccc21,117% (inactive)
5,O=C1C(Cl)=C(N=Nc2c(Cl)c(O)c3ccccc3c2O)C(=O)c2ccccc21,55.7% (inactive)
6,NC(N)=NN=c1c(=O)c2ccccc2c1=O,0.312% (active)
7,O=C(Nc1ccccc1Cl)c1cnc2ccc(C3CCNCC3)cn12,86.4% (inactive)
8,CC12CCC3C(CCC4CC(=O)/C(=C\O)CC43C)C1CCC(=O)O2 (configuration not stated),115% (inactive)
9,Oc1[nH]c2ccc(Cl)cc2c1/C=c1/ccc2c(c1)N=C(c1ccc(C(F)(F)F)cc1)N=2,39.2% (inactive)
10,O=C(c1ccccc1)c1ccccc1Cl,104% (inactive)
11,N#Cc1c(N2CCOCC2)nc2sc3cc(Cl)ccc3n2c1=N,91.4% (inactive)
12,O=C1CCCN1C1CCN(Cc2cc3ccccc3[nH]c2=O)c2ccccc21 (configuration not stated),102% (inactive)
13,CN(C)c1ccc(/C=C(\C#N)c2nc3ccccc3c(=O)[nH]2)cc1,87.3% (inactive)
14,CCn1c2ccccc2c2ccc(C(C)=O)cc21,108% (inactive)
15,Clc1cccc(Cc2cn3cc(-c4ccccc4)nc3s2)c1,16.5% (inactive)
16,COc1cc(C2NC(c3ccc(Cl)cc3)C(C)C(=NC(=O)c3cnccn3)C2C)cc(OC)c1OC (configuration not stated),103% (inactive)
17,COc1ccc(C2=NN(C(=O)c3cc(OC)c(OC)c(OC)c3)C(c3ccc(C#N)cc3)C2)cc1OC (configuration not stated),9.81% (active)
18,CCc1[nH]nc(-c2ccc(OC)cc2)c1-c1ccccc1OCCN(CC)CC,103% (inactive)
